# This excerpt belongs to a sample that is enriched for hits.
# Lassa entry inh: Lassa virus entry inhibition; Lassa virus pseudotype entry inhibition, cell reporter; Potency, µM (top dose mostly 37.9 µM), for the others: top-dose activity change, negative = inhibition, usual class: inhibitors; 300,000 tested, 1.2% active; AID 540256; calls by dose curve; tested in HEK293 cells; also: potency is read from the fitted curve at half-maximal effect; % is scaled to controls: 0 for no effect and ±100 for the full control effect; nearly all actives have a fitted effect of over 50% in size
# Shiga inhibitor: inhibitors of Shiga toxin in Vero cells; Vero cells, Shiga toxin protein synthesis inhibition reporter; inhibition, % at 38.7 µM; 290,000 tested, 9.2% active; AID 2315; in the data active = inhibition mostly above about 28%, no sharp cut-off; inactive = mostly below about 43%; also: 0% is about no effect
# Marburg entry inh: blocks Marburg virus binding to or entry into cells; Marburg virus pseudotyped entry inhibition, cell reporter; Potency, µM (series often up to 37.8 µM), for the others: at the top dose activity change, negative = inhibition, most hits filed as inhibitors; 300,000 tested, 1.8% active; AID 540276; calls by dose curve; tested in HEK293 cells; also: potency is read from the fitted curve at half-maximal effect; % is scaled to controls: 0 for no effect and ±100 for the full control effect
# Cycloheximide cs: affects cycloheximide protein synthesis inhibition readout, counter-screen. 300,000 tested, 12% active. AID 2314. cell reporter, cycloheximide protein synthesis inhibition counterscreen. max response, %; in the data active = max response mostly above about 13%, no sharp cut-off; inactive = mostly below about 14%; also: read at 38.3 µM for the half of the compounds with a filed dose; 0% is about no effect
# VACV mCherry inh: vaccinia inhibition (mCherry reporter). Vaccinia virus mCherry reporter infection, fluorescence. Potency, µM (doses to about 36.5 µM), inactives show at the top dose activity change, negative = inhibition, most hits filed as inhibitors. 310,000 tested, 0.63% active; calls by dose curve; tested in A549 cells; also: potency is read from the fitted curve at half-maximal effect; % is scaled to controls: 0 for no effect and ±100 for the full control effect; nearly all actives have a fitted effect of over 35% in size
# Vaccinia Venus: inhibitors of vaccinia virus (Venus reporter); Potency, µM (series often up to 36.5 µM), for inactives: at the highest dose activity change, negative = inhibition, usual class: inhibitors; 330,000 tested, 0.46% active; Vaccinia virus Venus reporter expression, fluorescence; calls by dose curve; tested in A549 cells; also: potency is read from the fitted curve at half-maximal effect; % is scaled to controls: 0 for no effect and ±100 for the full control effect; nearly all actives have a fitted effect of over 30% in size
# The depositor's hits bear a star; i = inactive; ? = inconclusive; nt = no result given; + = active, no number; [ ] = another dose, or the depositor's remark.
SMILES,Lassa entry inh,Shiga inhibitor,Marburg entry inh,Cycloheximide cs,VACV mCherry inh,Vaccinia Venus
CCc1ccc2c(c1)C(c1ccc([N+](=O)[O-])cc1)=NNC(c1ccc(F)cc1)=N2,9.7%,63.5*,?,24.0*,nt,nt
Cc1nn(C(=O)c2cccc(F)c2)c(C)c1S(=O)(=O)N1CCCCCC1,-3.3%[46.1 µM],nt,nt,nt,-0.7%,5.9%
CCOC(=O)C1CCN(c2ncnc3c2c(-c2ccccc2)cn3-c2ccc(Cl)cc2)CC1,3.6%[46.1 µM],nt,nt,nt,-12.6%,-2.4%
Cc1ccc(-n2ncc3c(N4CCN(c5ccccc5)CC4)ncnc32)c(C)c1,?,44.4,-15.9%,24.4*,nt,nt
CCN1C(=O)c2cccc3c(NC(=O)c4ccccc4)ccc1c23,-25.5%,-5.1,2.8%,-2.6,nt,-19.6%
O=C(N/N=C/c1cccc(O)c1)c1ccc(COc2ccc3c(c2)CCC3)o1,6.4%,56.9*,?,34.8*,nt,-10.5%
COc1ccc(CN(C)C(=O)c2cc(-c3ccccc3)nc3ccc(C)cc23)c(OC)c1OC,?,26.7,?,16.8*,?,-27.1%
COc1cc([N+](=O)[O-])ccc1NC(=O)N1CCC2(CC1)Nc1cc(F)ccc1-n1cccc12,-2.1%[46.1 µM],nt,nt,nt,-18.9%,-10.4%
COc1ccc2oc(=O)c(C(=O)NCc3ccc4c(c3)OCO4)cc2c1,-7.1%,18.4,27.0%,-4.2,-14.9%,-4.2%
CCOc1ccc(CCNC(=O)CN2C(=O)COc3ccc(S(=O)(=O)N4CCCC4)cc32)cc1,-0.2%[46.1 µM],nt,4.5%[46.1 µM],nt,-16.8%,-14.1%
COC(=O)C1=C(C)N(Cc2ccccc2)C(=NCc2ccc(OC)cc2)N[C@H]1c1ccc(Br)cc1,nt,2.3,nt,-1.1,nt,nt
Cc1ccc(C)c2c1CCC(=Cc1ccccc1[N+](=O)[O-])C2=O,nt,nt,nt,nt,-17.9%,-12.1%
N/C(=N\OC(=O)N1CCOCC1)c1ccc(Br)cc1,nt,62.2,nt,53.1*,5.7%,-19.3%
CCc1ccc(NC(=O)Cn2cccc2)cc1,13.9%,66.2,1.5%,24.6*,nt,nt
Fc1ccc(-c2nc(-c3cccs3)no2)cc1,nt,127.0*,nt,44.4*,-12.2%,0.0%
COc1cccc(C2=CC(c3ccc(N(C)C)cc3)n3nnnc3N2)c1 (stereo not given),-28.1%,49.9*,?,25.5*,?,7.6%
CC(C)(CNC(=O)CNC(=O)c1ccc(Cl)cc1Cl)N1CCOCC1,-15.8%,nt,-26.4%,nt,-8.7%,-3.5%
Cc1nn(-c2ccccc2)c(OC(=O)C(C)(C)C)c1Sc1ccccc1,?,nt,-2.1%[46.1 µM],nt,-1.0%[7.34 µM],-9.9%[7.34 µM]
Cc1ccnc(NC(=S)NC(=O)c2ccco2)c1,?,96.1*,?,39.8*,-14.0%,0.7%
Cc1cc2cc(CN(Cc3ccco3)S(=O)(=O)c3c(C)ccc4nsnc34)c(=O)[nH]c2cc1C,8.2µM*,-10.2,?,-1.8,nt,nt
Cn1cc(C(=O)NCc2ccccc2)c2ccccc21,-28.7%[46.1 µM],3.3,?,-1.1,-2.9%,-24.3%
O=C(Oc1ccc(OC(=O)N2CCOCC2)cc1)c1ccccc1,17.6%,13.9,15.3%[46.1 µM],12.3*,nt,-10.0%
CCOC(=O)c1c2c(n(C3CCCCC3)c1CN(C)C)CC(Br)=C(OC)C2,nt,nt,10µM*,nt,nt,nt
COc1ccc(-n2nc(C(=O)O)c3ccccc3c2=O)cc1,2.1%,1.1,-4.6%,-3.4,nt,nt
COc1cccc(/C=N/Nc2cc(N3CCOCC3)ncn2)c1O,?,27.5,?,5.9,?,-23.8%
COc1c(Cl)cnn(-c2ccccc2)c1=O,?,-6.3,?,0.8,i,-12.2%
Cc1ccc(C(=O)Nc2ccc(-c3cn4cccnc4n3)cc2)cc1C,?,nt,?,nt,-6.2%,5.0%
Cc1cccc(CNC(=O)c2c3n(c(C)cc2=O)-c2ccccc2SC(c2ccsc2)C3)n1 (stereo not given),nt,nt,nt,nt,i,-10.9%
Nc1nc(N)c2cc(CNc3ccc(Cl)c(Cl)c3)ccc2n1,nt,nt,nt,nt,?,5.62µM*
CC(NC(=O)c1cnn2c1NC(=C1CC1)C=C2C(F)F)c1ccncc1 (stereo not given),nt,nt,nt,nt,-4.7%,-19.4%
